Measured values taken from PubChem BioAssay AID588591 (National Center for Advancing Translational Sciences (NCATS), 2011).
The campaign covered roughly 390,000 compounds. About 4,700 (1.2%) were called active. Inconclusive results (about 4%) are left out. Calls come from the whole dose curve; as a rule, active = well fitted inhibition curve with a large enough effect; inconclusive = small, poorly fitted or top-dose-only effect, or another doubt; inactive = no such curve, though single readings can be large or run the other way. The full list was thinned out, with actives kept by preference.

These molecules were tested against DNA polymerase eta (Homo sapiens) (UniProt Q9Y253) (assay: qHTS for Inhibitors of Polymerase Eta). Settings: recombinant Pol eta, fluorescent DNA replication assay; series mostly up to 114 µM; activity change, negative = inhibition: at the top concentration.
Sequence of DNA polymerase eta (Homo sapiens) (Q9Y253 whole entry, looked up): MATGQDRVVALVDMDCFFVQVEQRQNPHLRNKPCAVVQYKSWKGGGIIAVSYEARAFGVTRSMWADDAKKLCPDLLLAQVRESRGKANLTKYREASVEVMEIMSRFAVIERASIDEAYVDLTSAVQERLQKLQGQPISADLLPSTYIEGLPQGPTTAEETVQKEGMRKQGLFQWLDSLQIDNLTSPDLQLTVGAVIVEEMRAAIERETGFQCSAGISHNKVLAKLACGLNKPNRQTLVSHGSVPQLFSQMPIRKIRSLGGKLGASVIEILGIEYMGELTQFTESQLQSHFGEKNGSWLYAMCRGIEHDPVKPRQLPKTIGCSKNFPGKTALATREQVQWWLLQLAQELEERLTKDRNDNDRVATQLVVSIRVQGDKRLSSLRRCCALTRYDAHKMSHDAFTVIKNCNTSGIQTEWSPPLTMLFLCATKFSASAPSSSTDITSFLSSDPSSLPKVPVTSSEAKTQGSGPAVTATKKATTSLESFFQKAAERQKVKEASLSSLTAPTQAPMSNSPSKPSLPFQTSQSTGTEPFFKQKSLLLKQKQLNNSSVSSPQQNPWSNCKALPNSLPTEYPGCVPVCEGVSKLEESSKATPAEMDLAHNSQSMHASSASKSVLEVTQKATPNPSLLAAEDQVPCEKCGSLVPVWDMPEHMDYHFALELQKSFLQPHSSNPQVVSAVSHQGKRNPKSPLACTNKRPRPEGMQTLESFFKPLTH
Outline: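 Fluorescent replication assay: 50 nM final substrate added after a 15 min room-temperature compound preincubation with 10 nM enzyme. Signal taken at 0 min and again at 10 min.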
% is set by controls: 0 for no effect and ±100 for the full control effect; potency is the fitted concentration of half-maximal effect.

| Structure (SMILES) | activity change, negative = inhibition | Potency |
| --- | --- | --- |
| Cc1cccc(-c2nc(SCc3ccc(Br)cc3)n3[nH]c(=O)cc3n2)c1 | -7.93% (inactive) |  |
| CCSc1ncnc2c(C#N)c3n(c12)CCCCC3 | 1.77% (inactive) |  |
| COc1ccc(Nc2ncc(C(=O)Nc3cc(C)ccc3OC)c3ccccc23)cc1 | -16.5% (inactive) |  |
| Cc1ccc(Cn2cc(CCC(=O)NCc3ccc(OC(C)C)cc3)c3ccccc32)cc1 | -17.3% (inactive) |  |
| O=C(CSc1cn(CC(=O)N2CCOCC2)c2ccccc12)Nc1ccccc1 | -21.2% (inactive) |  |
| COc1ccc(-c2cn3c(C)c(C(=O)Nc4cc(C)cc(C)c4)sc3n2)cc1 | -8.51% (inactive) |  |
| COCCn1c(SCC(=O)N2CCCCCC2)nc2c(c1=O)SCC2 | -10.1% (inactive) |  |
| COCCCn1c(SCC(=O)NC2CCCC2)nnc1-c1ccccc1 | -18.1% (inactive) |  |
| NC(CSC(c1ccccc1)(c1ccccc1)c1ccc(-c2ccccc2)cc1)C(=O)O (centres undefined) |  | 25.1 µM (active) |
| O=C(c1ccc(Cl)cc1)n1nc(-c2cccnc2)nc1NCc1ccc(F)cc1 | -15.6% (inactive) |  |
| Cc1ccc(C(=O)O)cc1-c1ccc(/C=C2\SC(=O)N(CC(=O)Nc3ccc4c(c3)OCO4)C2=O)o1 |  | 4.47 µM (active) |
| CCCS(=O)(=O)c1c(Nc2ccccc2C)sc(C(=O)c2ccccc2)c1N | -12% (inactive) |  |
| COc1cccc(CNC(=O)CN2C(=O)CCc3cc(S(=O)(=O)N4CCOCC4)ccc32)c1 | -7.78% (inactive) |  |
| CC(=O)c1c(C)[nH]c(C(=O)COc2ccc3c(C)cc(=O)oc3c2)c1C | -17.7% (inactive) |  |
| CCc1cccc(NC(=O)CN(C)S(=O)(=O)c2ccc3[nH]c4c(c3c2)CCCC4)c1 | -8.51% (inactive) |  |
| Cc1ccc(/C=C2\CCn3c2nc2cc(C(=O)O)ccc2c3=O)c(C)c1 |  | 79.4 µM (active) |
| COc1ccc(OC)c(NC(=O)N[C@H](Cc2ccccc2)C(=O)NN)c1 | -1.79% (inactive) |  |
| COc1ccc(-c2ccc(=O)n(CC(=O)Nc3ccc(Br)cc3F)n2)cc1 | -16.5% (inactive) |  |
| Cc1ccc(-n2nc(C)c3c(C)cc(=O)n(CC(=O)Nc4ccc(C(C)C)cc4)c32)cc1 | -4.68% (inactive) |  |
| O=C(O)C(c1ccccc1)N1C(=O)/C(=C\c2ccc(-c3cccc(Cl)c3)o2)SC1=S (centres undefined) |  | 44.7 µM (active) |
| COc1ccc(-c2ccnc(SCC(=O)N3CCOCC3)n2)cc1 | 0.998% (inactive) |  |
| COc1ccc(NC(=O)CSc2nc(NS(=O)(=O)c3ccc(C)cc3)cc(=O)[nH]2)cc1 | -14.8% (inactive) |  |
| COc1cccc(Nc2nc3ccccc3c3nncn23)c1 | -17.8% (inactive) |  |
| CCOc1ccc(S(=O)(=O)N2CCC(C(=O)NCc3ccccn3)CC2)cc1Cl | 2.78% (inactive) |  |
| Cc1cc(C)c2nc(-c3ccco3)cc(C(=O)O)c2c1 |  | 22.4 µM (active) |

| Structure (SMILES) | activity change, negative = inhibition | Potency |
| --- | --- | --- |
| O=C(CSc1nnc(-c2ccncc2)n1-c1ccccc1)Nc1ccc(Cl)c(Cl)c1 | 1.86% (inactive) |  |
| CC1=C(C(=O)OCc2ccc(C)cc2)C(c2ccccc2Cl)CC(=O)N1 (centres undefined) | -16.9% (inactive) |  |
| COc1ccc(CCNC(=O)c2ccc(CSCc3ccc(C)cc3)o2)cc1OC | -14.8% (inactive) |  |
| O=c1c2ccccc2n(Cc2cccc(Cl)c2)c(=O)n1Cc1ccccc1 | -6.01% (inactive) |  |
| Cc1cc(C)c2oc(C(=O)Nc3ccc(S(=O)(=O)N(C)c4ccccc4)cc3)cc(=O)c2c1 | -7.98% (inactive) |  |
| Cc1ccc(CCNC(=O)c2ccc(CNS(=O)(=O)c3ccc(C)cc3)cc2)cc1 | -15.1% (inactive) |  |
| Cc1ccc(CN2CCc3nc(N4CCN(C)CC4)ncc3C2)cc1 | -6.28% (inactive) |  |
| CCc1ccccc1NC(=O)Cc1ccc(NC(=O)N2CCCCc3ccccc32)cc1 | -14.4% (inactive) |  |
| Cc1ccc(NC(=O)CSc2nc3c([nH]c4ccccc43)c(=O)n2-c2ccccc2)cc1Cl | 2.47% (inactive) |  |
| COc1c(O)cc2oc(-c3ccc(O)c(O)c3)cc(=O)c2c1O |  | 3.55 µM (active) |
| Cc1ccc2oc(=O)c3cnn(CC(=O)N4CCN(c5cccc(Cl)c5)CC4)c3c2c1 | -17.3% (inactive) |  |
| CCCCn1cc(S(=O)(=O)c2ccc(OCC)cc2)c(=O)c2cc(OC)c(OC)cc21 | -18.6% (inactive) |  |
| COC1=C/C(=C/c2c(N)n3nc(CC(=O)N4CCOCC4)sc3nc2=O)C=CC1=O |  | 44.7 µM (active) |
| Cc1ccc(C(=O)N/C(=C\c2ccco2)C(=O)N2CCSCC2)cc1C | -7.95% (inactive) |  |
| Cc1cccc(CC(=O)N2CC(=O)Nc3ccc(F)cc3C2c2ccccc2)c1 (centres undefined) | -24% (inactive) |  |
| COc1ccc(SCc2cc(=O)c3ccc(C)c(C)c3[nH]2)cc1 | -3.7% (inactive) |  |
| COc1ccc(Cl)cc1NC(=O)CN(C)Cc1ccc(OC)c(OC)c1 | -27.5% (inactive) |  |
| CCOC(=O)c1cc2c(=O)n3ccccc3nc2n(CCCOC)c1=NC(=O)C(C)(C)Oc1ccc(Cl)cc1 | -19.7% (inactive) |  |
| CCOC(=O)C[C@H]1c2ccc(C(F)(F)F)cc2S(=O)(=O)N1c1ccccc1 | -11% (inactive) |  |
| Cc1cccc(NC(=O)C2CCN(C(=O)NC3CCCCC3)CC2)c1 | -5.25% (inactive) |  |
| CC(=O)N(C1=C(Cl)C(=O)c2ccccc2C1=O)c1ccc(C(=O)O)cc1 |  | 20 µM (active) |
| O=C(O)c1ccc(NN=CC2=C(N3CCOCC3)/C(=C/c3ccccc3)CC2)cc1 |  | 39.8 µM (active) |
| Clc1ccccc1CSc1nncn2c1cc1occc12 | -0.969% (inactive) |  |
| CCOC(=O)c1c(C)[nH]c(C)c1S(=O)(=O)N1CCCC(C(=O)NCc2ccccc2Cl)C1 (centres undefined) | -11.4% (inactive) |  |
